From the supplement of paper PMC4466140

Target: CaNbp2
Assay: SPOT peptide array binding signal intensity (averaged, normalized) (arbitrary units (background-subtracted, floor 0; scale differs between SH3 domains)); higher = stronger binding of the SH3 domain to the peptide
Method: (§1)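 GST-tagged SH3 domains from S. cerevisiae (Sc), A. gossypii (Ag), C. albicans (Ca) and S. pombe (Sp) were incubated at 10 ug/ml overnight at 4 C on cellulose SPOT membranes carrying 292 synthetic 15-mer peptides mined from the S. cerevisiae proteome (cysteines replaced by serines). Binding was detected with anti-GST antibody, HRP secondary and chemiluminescence, quantified with Genespotter, and reported as normalized spot intensities averaged over biological replicates.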

Binder | SPOT peptide array binding signal intensity
RRRRRPHRIERPLSN | 394
PVLPPPRSPNRPTLS | 126

Target: CaRvs167
Assay: as above
Method: as §1

Binder | SPOT peptide array binding signal intensity
RRRRRPHRIERPLSN | 12
PVLPPPRSPNRPTLS | 114

Target: CaRvs167-3
Assay: as above
Method: as §1

Binder | SPOT peptide array binding signal intensity
RRRRRPHRIERPLSN | 104
PVLPPPRSPNRPTLS | 16.5

Target: CaSho1
Assay: as above
Method: as §1

Binder | SPOT peptide array binding signal intensity
RRRRRPHRIERPLSN | 674
PVLPPPRSPNRPTLS | ≤ 0

Target: CaSla1-D1-D2
Assay: as above
Method: as §1

Binder | SPOT peptide array binding signal intensity
RRRRRPHRIERPLSN | 27
PVLPPPRSPNRPTLS | 110

Target: CaSla1-D3
Assay: as above
Method: as §1

Binder | SPOT peptide array binding signal intensity
RRRRRPHRIERPLSN | 3.5
PVLPPPRSPNRPTLS | ≤ 0

Target: ScAbp1
Assay: as above
Method: as §1

Binder | SPOT peptide array binding signal intensity
RRRRRPHRIERPLSN | 16
PVLPPPRSPNRPTLS | 47.5

Target: ScBbc1
Assay: as above
Method: as §1

Binder | SPOT peptide array binding signal intensity
RRRRRPHRIERPLSN | 124
PVLPPPRSPNRPTLS | 186

Target: ScBem1-D1
Assay: as above
Method: as §1

Binder | SPOT peptide array binding signal intensity
RRRRRPHRIERPLSN | 98
PVLPPPRSPNRPTLS | 3.5

Target: ScBzz1-D1
Assay: as above
Method: as §1

Binder | SPOT peptide array binding signal intensity
RRRRRPHRIERPLSN | 7.5
PVLPPPRSPNRPTLS | 20

Target: ScBzz1-D2
Assay: as above
Method: as §1

Binder | SPOT peptide array binding signal intensity
RRRRRPHRIERPLSN | 15
PVLPPPRSPNRPTLS | 10

Target: ScCyk3
Assay: as above
Method: as §1

Binder | SPOT peptide array binding signal intensity
RRRRRPHRIERPLSN | 272
PVLPPPRSPNRPTLS | ≤ 0

Target: ScFus1
Assay: as above
Method: as §1

Binder | SPOT peptide array binding signal intensity
RRRRRPHRIERPLSN | 396
PVLPPPRSPNRPTLS | ≤ 0

Target: ScHof1
Assay: as above
Method: as §1

Binder | SPOT peptide array binding signal intensity
RRRRRPHRIERPLSN | ≤ 0
PVLPPPRSPNRPTLS | 63

Target: ScHse1
Assay: as above
Method: as §1

Binder | SPOT peptide array binding signal intensity
RRRRRPHRIERPLSN | 1290
PVLPPPRSPNRPTLS | ≤ 0

Target: ScLsb1
Assay: as above
Method: as §1

Binder | SPOT peptide array binding signal intensity
RRRRRPHRIERPLSN | 11.2
PVLPPPRSPNRPTLS | 284

Target: ScLsb2
Assay: as above
Method: as §1

Binder | SPOT peptide array binding signal intensity
RRRRRPHRIERPLSN | 6
PVLPPPRSPNRPTLS | 4

Target: ScLsb3
Assay: as above
Method: as §1

Binder | SPOT peptide array binding signal intensity
RRRRRPHRIERPLSN | 690
PVLPPPRSPNRPTLS | 4370

Target: ScLsb4
Assay: as above
Method: as §1

Binder | SPOT peptide array binding signal intensity
RRRRRPHRIERPLSN | 7.5
PVLPPPRSPNRPTLS | 372

Target: ScMyo3
Assay: as above
Method: as §1

Binder | SPOT peptide array binding signal intensity
RRRRRPHRIERPLSN | 6.5
PVLPPPRSPNRPTLS | 150

Target: ScMyo5
Assay: as above
Method: as §1

Binder | SPOT peptide array binding signal intensity
RRRRRPHRIERPLSN | 3.25
PVLPPPRSPNRPTLS | 14.5

Target: ScNbp2
Assay: as above
Method: as §1

Binder | SPOT peptide array binding signal intensity
RRRRRPHRIERPLSN | 437
PVLPPPRSPNRPTLS | 16

Target: ScPex13
Assay: as above
Method: as §1

Binder | SPOT peptide array binding signal intensity
RRRRRPHRIERPLSN | 0.5
PVLPPPRSPNRPTLS | 47

Target: ScRvs167
Assay: as above
Method: as §1

Binder | SPOT peptide array binding signal intensity
RRRRRPHRIERPLSN | 29
PVLPPPRSPNRPTLS | 1120

Target: ScSho1
Assay: as above
Method: as §1

Binder | SPOT peptide array binding signal intensity
RRRRRPHRIERPLSN | 430
PVLPPPRSPNRPTLS | 7

Target: ScSla1-D1-D2
Assay: as above
Method: as §1

Binder | SPOT peptide array binding signal intensity
RRRRRPHRIERPLSN | 303
PVLPPPRSPNRPTLS | 483

Target: ScSla1-D3
Assay: as above
Method: as §1

Binder | SPOT peptide array binding signal intensity
RRRRRPHRIERPLSN | 11
PVLPPPRSPNRPTLS | 12.5

Target: SpAbp1-D1
Assay: as above
Method: as §1

Binder | SPOT peptide array binding signal intensity
RRRRRPHRIERPLSN | 143
PVLPPPRSPNRPTLS | 70

Target: SpBbc1
Assay: as above
Method: as §1

Binder | SPOT peptide array binding signal intensity
RRRRRPHRIERPLSN | 7.25
PVLPPPRSPNRPTLS | 26

Target: SpBzz1-D1
Assay: as above
Method: as §1

Binder | SPOT peptide array binding signal intensity
RRRRRPHRIERPLSN | 91
PVLPPPRSPNRPTLS | 295

Target: SpBzz1-D2
Assay: as above
Method: as §1

Binder | SPOT peptide array binding signal intensity
RRRRRPHRIERPLSN | 1.25
PVLPPPRSPNRPTLS | ≤ 0

Target: SpCyk3
Assay: as above
Method: as §1

Binder | SPOT peptide array binding signal intensity
RRRRRPHRIERPLSN | 7
PVLPPPRSPNRPTLS | 1

Target: SpHof1
Assay: as above
Method: as §1

Binder | SPOT peptide array binding signal intensity
RRRRRPHRIERPLSN | 217
PVLPPPRSPNRPTLS | 7.5

Target: SpHof1-2
Assay: as above
Method: as §1

Binder | SPOT peptide array binding signal intensity
RRRRRPHRIERPLSN | 13
PVLPPPRSPNRPTLS | 12.5

Target: SpHof1-3
Assay: as above
Method: as §1

Binder | SPOT peptide array binding signal intensity
RRRRRPHRIERPLSN | 456
PVLPPPRSPNRPTLS | 46.5

Target: SpHse1
Assay: as above
Method: as §1

Binder | SPOT peptide array binding signal intensity
RRRRRPHRIERPLSN | 421
PVLPPPRSPNRPTLS | 108

Target: SpLsb1
Assay: as above
Method: as §1

Binder | SPOT peptide array binding signal intensity
RRRRRPHRIERPLSN | ≤ 0
PVLPPPRSPNRPTLS | 866

Target: SpLsb4
Assay: as above
Method: as §1

Binder | SPOT peptide array binding signal intensity
RRRRRPHRIERPLSN | 336
PVLPPPRSPNRPTLS | 3730

Target: SpMyo1
Assay: as above
Method: as §1

Binder | SPOT peptide array binding signal intensity
RRRRRPHRIERPLSN | 3
PVLPPPRSPNRPTLS | 71.2

Target: SpNbp2
Assay: as above
Method: as §1

Binder | SPOT peptide array binding signal intensity
RRRRRPHRIERPLSN | 418
PVLPPPRSPNRPTLS | 8

Target: SpPex13
Assay: as above
Method: as §1

Binder | SPOT peptide array binding signal intensity
RRRRRPHRIERPLSN | 10
PVLPPPRSPNRPTLS | ≤ 0

Target: SpRvs167
Assay: as above
Method: as §1

Binder | SPOT peptide array binding signal intensity
RRRRRPHRIERPLSN | 3.83
PVLPPPRSPNRPTLS | 1240

Target: SpSla1-D1-D2
Assay: as above
Method: as §1

Binder | SPOT peptide array binding signal intensity
RRRRRPHRIERPLSN | 5
PVLPPPRSPNRPTLS | ≤ 0

Target: SpSla1-D3
Assay: as above
Method: as §1

Binder | SPOT peptide array binding signal intensity
RRRRRPHRIERPLSN | 5
PVLPPPRSPNRPTLS | ≤ 0

Target: AgAbp1
Assay: as above
Method: as §1

Binder | SPOT peptide array binding signal intensity
PVLPPPRSPNRPTLS | 24

Target: AgBbc1
Assay: as above
Method: as §1

Binder | SPOT peptide array binding signal intensity
PVLPPPRSPNRPTLS | 700

Target: AgBem1-D1
Assay: as above
Method: as §1

Binder | SPOT peptide array binding signal intensity
PVLPPPRSPNRPTLS | 43

Target: AgBzz1-D1
Assay: as above
Method: as §1

Binder | SPOT peptide array binding signal intensity
PVLPPPRSPNRPTLS | 20

Target: AgBzz1-D2
Assay: as above
Method: as §1

Binder | SPOT peptide array binding signal intensity
PVLPPPRSPNRPTLS | 1

Target: AgCyk3
Assay: as above
Method: as §1

Binder | SPOT peptide array binding signal intensity
PVLPPPRSPNRPTLS | ≤ 0

Target: AgFus1
Assay: as above
Method: as §1

Binder | SPOT peptide array binding signal intensity
PVLPPPRSPNRPTLS | ≤ 0

Target: AgHof1
Assay: as above
Method: as §1

Binder | SPOT peptide array binding signal intensity
PVLPPPRSPNRPTLS | 9

Target: AgHse1
Assay: as above
Method: as §1

Binder | SPOT peptide array binding signal intensity
PVLPPPRSPNRPTLS | ≤ 0

Target: AgLsb1
Assay: as above
Method: as §1

Binder | SPOT peptide array binding signal intensity
PVLPPPRSPNRPTLS | 1

Target: AgLsb4
Assay: as above
Method: as §1

Binder | SPOT peptide array binding signal intensity
PVLPPPRSPNRPTLS | 369

Target: AgMyo5
Assay: as above
Method: as §1

Binder | SPOT peptide array binding signal intensity
PVLPPPRSPNRPTLS | 15.5

Target: AgNbp2
Assay: as above
Method: as §1

Binder | SPOT peptide array binding signal intensity
PVLPPPRSPNRPTLS | 1.5

Target: AgRvs167
Assay: as above
Method: as §1

Binder | SPOT peptide array binding signal intensity
PVLPPPRSPNRPTLS | 5.67

Target: AgSho1
Assay: as above
Method: as §1

Binder | SPOT peptide array binding signal intensity
PVLPPPRSPNRPTLS | ≤ 0

Target: AgSla1-D1-D2
Assay: as above
Method: as §1

Binder | SPOT peptide array binding signal intensity
PVLPPPRSPNRPTLS | ≤ 0

Target: AgSla1-D3
Assay: as above
Method: as §1

Binder | SPOT peptide array binding signal intensity
PVLPPPRSPNRPTLS | 0.5

Target: CaAbp1-D1
Assay: as above
Method: as §1

Binder | SPOT peptide array binding signal intensity
PVLPPPRSPNRPTLS | 418

Target: CaAbp1-D2
Assay: as above
Method: as §1

Binder | SPOT peptide array binding signal intensity
PVLPPPRSPNRPTLS | 79

Target: CaBbc1
Assay: as above
Method: as §1

Binder | SPOT peptide array binding signal intensity
PVLPPPRSPNRPTLS | 1660

Target: CaBem1-D1
Assay: as above
Method: as §1

Binder | SPOT peptide array binding signal intensity
PVLPPPRSPNRPTLS | 31

Target: CaBzz1-D1
Assay: as above
Method: as §1

Binder | SPOT peptide array binding signal intensity
PVLPPPRSPNRPTLS | 264

Target: CaBzz1-D2
Assay: as above
Method: as §1

Binder | SPOT peptide array binding signal intensity
PVLPPPRSPNRPTLS | 56

Target: CaCyk3
Assay: as above
Method: as §1

Binder | SPOT peptide array binding signal intensity
PVLPPPRSPNRPTLS | 67

Target: CaFus1
Assay: as above
Method: as §1

Binder | SPOT peptide array binding signal intensity
PVLPPPRSPNRPTLS | ≤ 0

Target: CaHof1
Assay: as above
Method: as §1

Binder | SPOT peptide array binding signal intensity
PVLPPPRSPNRPTLS | 2

Target: CaHse1
Assay: as above
Method: as §1

Binder | SPOT peptide array binding signal intensity
PVLPPPRSPNRPTLS | 1.5

Target: CaLsb1
Assay: as above
Method: as §1

Binder | SPOT peptide array binding signal intensity
PVLPPPRSPNRPTLS | ≤ 0

Target: CaLsb4
Assay: as above
Method: as §1

Binder | SPOT peptide array binding signal intensity
PVLPPPRSPNRPTLS | 1570

Target: CaMyo5
Assay: as above
Method: as §1

Binder | SPOT peptide array binding signal intensity
PVLPPPRSPNRPTLS | 2.5
